An excerpt weighted towards active compounds, which were near 22% of everything screened.
CYP2C9 act: activators of human CYP2C9; P11712; recombinant CYP2C9, luciferin-H conversion, luminescence; stronger effect = higher value; factor 1 = untreated enzyme, 0 = blocked; activation factor at 5 µM; actives 1.4% (n = 96,000); AID 1024;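 active = activation factor of 2 or more for CYP2C9 at a 5 µM dose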;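 also: 0 = sulfaphenazole-blocked wells and 1 = vehicle-only wells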
Target sequence (P11712 whole entry, looked up): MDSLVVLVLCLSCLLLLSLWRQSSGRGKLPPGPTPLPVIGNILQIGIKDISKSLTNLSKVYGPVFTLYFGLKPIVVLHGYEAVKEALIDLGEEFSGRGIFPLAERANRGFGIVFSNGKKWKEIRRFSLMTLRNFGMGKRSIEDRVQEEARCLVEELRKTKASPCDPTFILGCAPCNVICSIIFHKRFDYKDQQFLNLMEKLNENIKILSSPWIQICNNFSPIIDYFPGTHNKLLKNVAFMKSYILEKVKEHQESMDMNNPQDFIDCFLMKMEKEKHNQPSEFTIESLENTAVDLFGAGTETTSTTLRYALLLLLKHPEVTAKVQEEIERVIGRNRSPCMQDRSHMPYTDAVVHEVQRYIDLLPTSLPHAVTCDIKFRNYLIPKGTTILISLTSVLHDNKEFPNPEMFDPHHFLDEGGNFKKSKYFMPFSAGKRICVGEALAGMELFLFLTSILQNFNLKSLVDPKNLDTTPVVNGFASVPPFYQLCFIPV
CYP2C19 activ: increases human CYP2C19 enzyme activity; recombinant CYP2C19, luciferin-H EGE luminescence; stronger effect = higher value; 0 = fully inhibited enzyme, 1 = untreated enzyme; activation factor at 5 µM; 96,000 tested, under 10 active; AID 1025;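 active = activation factor of at least 2 at 5 µM in the primary screen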;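 also: 0 = wells with 2.5 mM tranylcypromine and 1 = vehicle-only wells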
CYP2C19 inhib: human CYP2C19 inhibition; P33261; CYP2C19 Supersomes, luciferin-H EGE luminescence, 30 min; inhibition, % at 5 µM; actives 21% (n = 96,000); AID 778;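 active = CYP2C19 inhibition above a set limit at 5 µM in the primary screen, cut at about 50% in these data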;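 also: plate controls were negative control wells for no effect and 2.5 mM tranylcypromine positive control for full effect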
Measles CPE: protection of cells from measles virus; protection (pct of control), % at 4 µM; Measles virus-infected cells, CPE protection, absorbance; actives 1.5% (n = 140,000); AID 841; in the data active = protection mostly above about 24%, no sharp cut-off; inactive = mostly below about 26%
CYP2C9 inhib: human CYP2C9 inhibition | P11712 | CYP2C9 Supersomes, luciferin-H conversion, luminescence | inhibition, % at 5 µM | actives 20% (n = 96,000);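 active = blocking of liver enzyme CYP2C9 beyond about 50% at 5 µM, limit read from the data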
* marks the source's active call; other numbers are inactive results; · = no result shown.

SMILES	CYP2C9 act	CYP2C19 activ	CYP2C19 inhib	Measles CPE	CYP2C9 inhib
O=C(COc1ccc(Cl)cc1Cl)Nc1ccc(Cl)cn1	0.9	0.4	57.8*	8.6	13.8
COc1nnc(-c2ccc(C)c(S(=O)(=O)NCCO)c2)c2ccccc12	1.2	1.1	-8.1	9.0	-23.7
COc1cccc(C(=O)Nc2ccc(S(=O)(=O)Nc3nccc(C)n3)cc2)c1	·	·	·	29.8*	·
O=C(Nc1cc(C(F)(F)F)ccc1F)C1CCC1	1.3	0.8	19.1	21.9	-27.7
Cc1cc(C)c(C(=O)CC2(O)C(=O)Nc3ccccc32)cc1C (configuration not stated)	0.7	0.1	91.5*	6.6	27.9
CC1CCCC(NC(=O)CN(C)S(=O)(=O)c2cccc3cccnc23)C1C (configuration not stated)	2.1*	0.4	58.9*	17.8	-113.6
FC(F)(F)C1CC(c2cccs2)Nc2ncnn21 (configuration not stated)	0.9	0.9	6.0	22.4	8.5
O=C(COC(=O)C1(c2ccc(F)cc2)CCCC1)N1CCN(C(=O)c2ccco2)CC1	0.2	0.3	73.2*	7.7	82.2*
Nc1c(C(=O)NCc2ccccc2)sc2nc(N3CCOCC3)c3c(c12)CCCC3	0.1	0.8	21.6	-1.2	86.3*
Cc1ccc2cc(C#N)c(SCC(=O)NCC3CCCO3)nc2c1 (configuration not stated)	1.1	1	-1.5	3.7	-6.4
Cc1nc2c(n1C1CCCCC1)C(=O)c1ccccc1C2=O	0.4	0.2	80.9*	1.7	55.4*
N#CC1=C(N)NC(SCC(=O)c2ccc(Cl)cc2)=C(C#N)C12CCCC2	0	0	100.4*	18.5	97.1*
O=C(c1ccc(Cl)cc1Cl)c1ncc(C(F)(F)F)cc1Cl	0.8	0.5	53.0*	8.3	21.6
COc1ccc(/C=C2\SC(=O)N=C2N)cc1OC	·	·	·	6.5	·
Cc1cc(SCC(=O)NCCN2C(=O)CSC2=O)nc2c(C)cccc12	·	·	·	27.2	·
O=C(CN(C(=O)CNS(=O)(=O)c1ccccc1)c1ccc2c(c1)OCCO2)NC1CCCCC1	0.5	0.6	41.0	11.3	47.5
O=C(c1cccs1)n1cc(C(=S)N2CCOCC2)c2ccccc21	0.9	0.3	67.7*	20.1	11.8
Cn1c(=O)c(C(=O)CN2CCCc3ccccc32)c(N)n(Cc2ccccc2)c1=O	0.1	0.1	87.1*	14.5	92.8*
O=C(CNC1CCCCCC1)Nc1ccc(S(=O)(=O)NC2CC2)cc1	0.7	0.7	25.4	1.6	29.3
Cc1cc(C(F)(F)F)nn1C(=O)c1cccnc1Cl	1	1	4.9	18.6	-2.6
COc1ccc(N2C(=O)CCC(C(=O)O)C2c2ccc(OC)c(OC)c2)cc1 (configuration not stated)	0.9	1	3.6	4.6	7.1
O=S(=O)(CCc1nc2ccccc2o1)c1ccc2ccccc2c1	2.7*	0.8	17.2	0.4	-169.4
CC1CCN(C(=O)c2cc3ccccc3o2)CC1	0.8	0.1	86.0*	-1.0	21.9
CCN(Cc1cc2ccc(C)cc2[nH]c1=O)C(=O)c1ccncc1	0.6	0.3	67.6*	4.3	41.2
N#Cc1c(N)n(CCNC(=O)c2ccccc2)c2nc3ccccc3nc12	·	·	·	4.5	·
SMILES	CYP2C9 act	CYP2C19 activ	CYP2C19 inhib	Measles CPE	CYP2C9 inhib
CC(=O)Nc1ccc(NC(=O)c2oc3cc(C)c(C)cc3c2C)cc1	1	1	-1.3	12.6	-1.1
O=C(O)C1(NS(=O)(=O)c2ccc(Cl)cc2)CCCCC1	1.1	1.1	-7.3	9.1	-5.4
O=C1CCc2cc(S(=O)(=O)N3CCN(c4ccccc4F)CC3)ccc2N1	0.7	0.7	30.5	9.5	34.3
Cc1ccc(S(=O)(=O)CCC(=O)N2CCc3ccccc32)cc1	2.2*	1	1.4	3.0	-116.3
Cc1ccccc1-n1ncc2c(SCC(=O)N3c4ccccc4CC3C)ncnc21 (configuration not stated)	0.4	0.7	34.4	20.6	61.5*
COc1ccccc1OCC(O)Cn1nc(C)cc1C (configuration not stated)	·	·	·	5.5	·
COc1ccccc1NC(=O)CCC(=O)c1ccc(-c2ccccc2)cc1	·	·	·	28.1	·
COC(=O)CNC(=O)CNC(=O)Nc1ccccc1	0.9	1	3.1	2.1	10.4
Cc1cc(Nc2ccccc2)n(-c2cccc(Cl)c2)n1	0.2	0.2	79.6*	13.8	77.7*
CCC1Oc2ccc(C)cc2N(CC(=O)N(Cc2cccnc2)Cc2ccc(C)o2)C1=O (configuration not stated)	0.4	0.3	71.8*	7.3	62.7*
O=C(CSC1=Nc2ccccc2C2=NC(CC(=O)NC3CCCCC3)C(=O)N12)NCc1ccco1 (configuration not stated)	0.9	1	-1.9	1.1	11.0
Cc1cccc(N2CCN(C(=O)C3CCN(c4nnc(-n5cccc5)s4)CC3)CC2C)c1 (configuration not stated)	0.6	0.7	33.9	3.1	36.7
CC1=C(C(=O)OCC2CCCO2)C(c2ccccc2)NC(=O)N1 (configuration not stated)	0.8	0.4	62.2*	13.2	17.6
Cc1ccc2cc(CN(CCN3CCCC3)C(=O)Nc3ccc(F)cc3)c(=O)[nH]c2c1C	0.9	1	-3.6	0.2	5.6
O=c1[nH]c(=O)n(Cc2ccccc2)c2nc(-c3ccc(Oc4ccc(F)cc4)c([N+](=O)[O-])c3)n(CCO)c12	·	·	·	19.0	·
CSc1nc(-c2ccccc2)nc(N2CCN(C)CC2)c1C(C)=O	0.5	0.4	56.2*	10.4	52.6*
c1ccc2c(-c3nnc4n3CCCCC4)c[nH]c2c1	1.2	1.1	-11.3	5.8	-17.8
Cc1ccc(-c2nc(SCC(=O)Nc3cc(S(=O)(=O)N4CCCCC4)ccc3Cl)n[nH]2)cc1	·	·	·	13.0	·
Cc1ccc(CO/N=C\Cc2snc(Sc3ncc(C(F)(F)F)cc3Cl)c2C#N)cc1	1.2	0.5	51.7*	14.8	-18.8
CCCn1c(SCC(=O)Nc2nc(C)c(C(=O)OC)s2)nnc1C(C)C	0.7	0.6	37.9	31.3*	27.9
COc1ccccc1NC(=O)COc1ccc(/C=N/NC(=O)CSCc2cc(C)cc(C)c2)cc1	·	·	·	19.6	·
CSc1nc(-c2ccccc2)nc(N2CCCC2)c1C(C)=O	0.8	0.9	6.5	7.1	24.8
COc1ccc(CCNCc2csc3nc4ccccc4n23)cc1OC	0.8	0.8	20.5	3.4	25.0
CC1(C)CC(=O)C2=C(C1)N(c1ccc(F)cc1)C(=O)NC2(C(F)(F)F)C(F)(F)F	1	1	0.1	5.2	0.6
